Inconclusive results are not listed. Active and inactive are the calls of the source. Calls follow the shape of the full dose curve.

The nature of the test: VSV-G qHTS counterscreen for inhibitors of SARS-S pseudo-typed particle cell entry. The note with it: VSV-G pseudotyped particle entry counterscreen, luciferase; series mostly up to 57.1 µM. On the technique in general: Quantitative high-throughput screening tests each substance at several concentrations.
`Cc1nnc2n1-c1sc(CCc3ccc(CC(C)C)cc3)cc1C(c1ccccc1Cl)=NC2C` (stereo not given): the Potency was 27.1 µM (active).
Take `CN(C)CCOC(c1ccccc1)c1ccc(Br)cc1` (stereo not given): the Potency entry was “inactive”.
On to `CNCCCC12CCC(c3ccccc31)c1ccccc12`, for which the Potency result is “inactive”.
Next, `C[C@@H](c1nc(-c2ccc(C#N)cc2)cs1)[C@](O)(Cn1cncn1)c1cc(F)ccc1F`: 21.5 µM (active).
Turning to `CO[C@@]12[C@H](COC(N)=O)C3=C(C(=O)C(C)=C(N)C3=O)N1C[C@@H]1N[C@@H]12`, the Potency was 3.41 µM (active).
With `O=c1c(C2CC(c3ccc(-c4ccc(Br)cc4)cc3)Cc3ccccc32)c(O)sc2ccccc12` (stereo not given), the Potency is 15.2 µM (active).
In the case of `Cc1oncc1C(=O)Nc1ccc(C(F)(F)F)cc1`, the Potency result was “inactive”.
Turning to `O=c1ccc2ccccc2o1`, the Potency result was “inactive”.
For `C[C@@H]1CCO[C@H]2Cn3cc(C(=O)NCc4ccc(F)cc4F)c(=O)c(O)c3C(=O)N12`, the Potency was 0.0054 µM (active).
In the case of `CC(CN(C)C)CN1c2ccccc2CCc2ccccc21` (stereo not given) it was “inactive”; in that of `CCc1c2c(nc3ccc(OC(=O)N4CCC(N5CCCCC5)CC4)cc13)-c1cc3c(c(=O)n1C2)COC(=O)[C@]3(O)CC`, “inactive”; in that of `C/C=C(/C)C(=O)O[C@H]1C(C)=CC23C(=O)C(C=C(CO)[C@@H](O)[C@]12O)[C@H]1[C@@H](C[C@H]3C)C1(C)C` (stereo not given in full), 0.215 µM (active).
In the case of `CC(C)OC(=O)[C@H](C)N[P@](=O)(CO[C@H](C)Cn1cnc2c(N)ncnc21)Oc1ccccc1` it was 0.242 µM (active).
Take `C=CC1(C)CC(=O)C2(O)C(C)(O1)C(OC(C)=O)C(OC(=O)CCN(C)C)C1C(C)(C)CCC(O)C12C` (stereo not given): the Potency result was “inactive”.
As for `COc1ccc2cc1Oc1ccc(cc1)C[C@H]1c3c(cc4c(c3Oc3cc5c(cc3OC)CCN(C)[C@@H]5C2)OCO4)CCN1C`, the Potency was 21.5 µM (active).
Next, `COc1cccc2c1C(=O)c1c(O)c3c(c(O)c1C2=O)C[C@@](O)(C(=O)CO)C[C@@H]3O[C@H]1C[C@H](N)[C@H](OC2CCCCO2)[C@H](C)O1` (stereo not given in full): 9.61 µM (active).
Next, `O=C(Nc1ccc(Cl)cc1)Nc1ccc(Cl)c(C(F)(F)F)c1`: 9.61 µM (active); `O=C1CCc2ccc(OCCCCN3CCN(c4cccc(Cl)c4Cl)CC3)cc2N1`: 19.2 µM (active).
With `CCCN1C[C@H](C)[C@@H](O)[C@](C)(O)[C@@H](CC)OC(=O)[C@H](C)[C@@H](O[C@H]2C[C@@](C)(OC)[C@@H](O)[C@H](C)O2)C(C)[C@@H](O[C@@H]2O[C@H](C)C[C@H](N(C)C)[C@H]2O)[C@](C)(O)C[C@H]1C` (stereo not given in full), the Potency entry was “inactive”.
In the case of `Cc1cc(-n2c(=O)[nH]c(=O)n(C)c2=O)ccc1Oc1ccc(S(=O)(=O)C(F)(F)F)cc1` it was 19.2 µM (active); in that of `CC[C@@H]([C@H](C)O)n1ncn(-c2ccc(N3CCN(c4ccc(OC[C@@H]5CO[C@@](Cn6cncn6)(c6ccc(F)cc6F)C5)cc4)CC3)cc2)c1=O`, 6.81 µM (active).
Next, `C[n+]1c2cc(N)ccc2cc2ccc(N)cc21` (tested in a mixture with another compound): 4.82 µM (active).
Regarding `C=C1c2c(Cl)ccc(O)c2C(O)=C2C(=O)[C@@]3(O)C(O)=C(C(N)=O)C(=O)[C@@H](N(C)C)[C@@H]3[C@@H](O)[C@H]12`, the Potency was 15.2 µM (active).
In the case of `COC(=O)C1=C(C)NC(C)=C(C(=O)OCC(C)C)C1c1ccccc1[N+](=O)[O-]` (stereo not given) it was 24.1 µM (active).
Turning to `O=C(Nc1ccc([N+](=O)[O-])cc1Cl)c1cc(Cl)ccc1O`, the Potency was 0.482 µM (active).
As for `Cc1c(N)nc(C(CC(N)=O)NCC(N)C(N)=O)nc1C(=O)NC(C(=O)NC(C)C(O)C(C)C(=O)NC(C(=O)NCCc1nc(-c2nc(C(=O)NCCCN[C@@H](C)c3ccccc3)cs2)cs1)C(C)O)C(O[C@@H]1O[C@@H](CO)[C@@H](O)[C@H](O)[C@@H]1O[C@H]1O[C@H](CO)[C@@H](O)[C@H](OC(N)=O)[C@@H]1O)c1cnc[nH]1` (stereo not given in full), the Potency was 0.304 µM (active).
As for `O=C1c2c(O)ccc(O)c2C(=O)c2c(NCCNCCO)ccc(NCCNCCO)c21`, the Potency is 0.171 µM (active).
Next, `CC(C)(C)C(=O)OCOP(=O)(COCCn1cnc2c(N)ncnc21)OCOC(=O)C(C)(C)C`: 0.0681 µM (active); `CC(=O)Oc1ccccc1C(=O)Nc1ncc([N+](=O)[O-])s1`: 6.81 µM (active); `COc1cccc2c1C(=O)c1c(O)c3c(c(O)c1C2=O)C[C@@](O)(C(C)=O)C[C@@H]3O[C@H]1C[C@H](N)[C@H](O)[C@H](C)O1`: 1.92 µM (active).

Values taken from PubChem BioAssay AID1494158 (National Center for Advancing Translational Sciences (NCATS), 2020).
